# DT40 TDP1 CPT: DT40-hTDP1 cell growth loss with CPT; chicken DT40 Tdp1-/-;hTDP1 cells + 20 nM CPT, ATP luminescence, 48 h; AID 686979; Potency, µM (titrated, usually from 46.2 µM), for the others: at the highest dose activity change, negative = growth inhibition, hits mostly inhibitors; 420,000 tested, 12% active; further: potency means the concentration at half of the fitted maximal effect; nearly all actives have a fitted effect of over 55% in size
#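 Chicken DT40 Tdp1-/- cells stably complemented with human TDP1 were seeded at 400 cells/well in medium containing 20 nM camptothecin, exposed to pin-transferred compounds, and grown at 37 °C for at least 48 hr. Viability was read as ATP luminescence.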
# HT1080-NT tox: kills 2HG-producing HT-1080-NT fibrosarcoma cells. HT-1080-NT fibrosarcoma viability, CellTiter-Glo ATP luminescence, 48 h. Potency, µM (top dose mostly 46.1 µM), for the others: at the top dose activity, negative = less viability, actives largely listed as cytotoxic. 360,000 tested, 1.6% active;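 further: NT is the 2HG producing partner of a matched IDH1 knockdown line; potency means the concentration at half of the fitted maximal effect; 0% = DMSO-treated cells and -100% = media-only wells without cells; nearly all actives have a fitted effect of over 55% in size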
#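 Luminescent CellTiter-Glo readout after 48 hours of compound exposure at 37 degrees C defined viability of HT-1080-NT cells. Activity was normalized to DMSO wells and cell-free media wells; concentration-response curves were fitted and assigned curve classes.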
# ALOX12 inh: inhibitors of human 12S-lipoxygenase ALOX12; P18054; purified 12hLO, xylenol orange hydroperoxide absorbance; Potency, µM (highest dose often 108 µM), inactives show at the top dose activity change, negative = inhibition, most hits filed as inhibitors; 580,000 tested, 1.1% active; AID 1671190; further: potency means the concentration at half of the fitted maximal effect
# Target sequence (P18054 whole entry, looked up): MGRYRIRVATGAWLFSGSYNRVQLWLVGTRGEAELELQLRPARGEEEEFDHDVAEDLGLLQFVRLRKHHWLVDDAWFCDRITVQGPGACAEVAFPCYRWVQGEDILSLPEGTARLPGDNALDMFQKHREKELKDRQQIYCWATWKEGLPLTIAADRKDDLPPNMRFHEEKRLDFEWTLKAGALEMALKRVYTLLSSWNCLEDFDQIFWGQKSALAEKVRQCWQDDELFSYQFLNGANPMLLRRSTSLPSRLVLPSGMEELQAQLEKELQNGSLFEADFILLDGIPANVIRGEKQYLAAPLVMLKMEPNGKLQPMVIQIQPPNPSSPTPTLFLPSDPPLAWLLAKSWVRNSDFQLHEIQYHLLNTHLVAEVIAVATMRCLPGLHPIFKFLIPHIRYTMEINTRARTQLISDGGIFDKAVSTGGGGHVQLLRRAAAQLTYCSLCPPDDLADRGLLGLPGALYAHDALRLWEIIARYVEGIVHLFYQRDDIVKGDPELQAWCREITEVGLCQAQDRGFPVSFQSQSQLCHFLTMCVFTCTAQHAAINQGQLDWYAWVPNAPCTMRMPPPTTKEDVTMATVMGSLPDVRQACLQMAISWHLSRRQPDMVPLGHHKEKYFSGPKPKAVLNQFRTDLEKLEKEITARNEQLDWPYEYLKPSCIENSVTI
#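 Hydroperoxide product was detected by ferrous iron/xylenol orange as the 573 to 405 nm absorbance ratio. Arachidonic acid at 40 uM (final) was turned over for 30 min at room temperature by 150 nM human 12hLO, pH 7.0 Hepes buffer, after 15 min compound preincubation.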
# HT1080 IDH1KD tx: HT-1080 IDH1 knockdown cell toxicity (counter line); HT-1080 IDH1 knockdown viability, ATP luminescence, 48 h; Potency, µM (highest dose often 46.1 µM), for the others: at the top dose activity, negative = toxicity, usual class: cytotoxic; 360,000 tested, 2% active; AID 686971;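 further: potency means the concentration at half of the fitted maximal effect; 0% = DMSO wells and -100% = cell-free medium wells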
#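 Luminescent ATP read-out (CellTiter-Glo, 10 min at room temperature) after 48 h compound exposure at 37 °C gave viability of IDH1-knockdown HT-1080 cells. Activity was normalised to DMSO and cell-free wells, then fitted as concentration-response curves.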
# IL1B secr inh: inflammasome signaling inhibition, IL-1 beta readout. THP-1 LPS/ATP IL-1B secretion, AlphaLISA, 16 h; active compounds read low. activity change, % at 57.5 µM. 360,000 tested, 4.7% active. AID 743279; in the data active means activity change below about -50%; inconclusive means mostly about -30% to -49%
#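 THP-1 cells pretreated 1 hr with compounds (up to 57.5 uM final), then stimulated with LPS (250 ng/mL final) plus ATP (1.25 mM final); secreted IL-1B measured by AlphaLISA after 16 hr, decreased signal indicating inhibition.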
# TDP1 cell noCPT: qHTS for Inhibitors of human tyrosyl-DNA phosphodiesterase 1 (TDP1): qHTS in cells in absence of CPT. 420,000 tested, 15% active. DT40 Tdp1-/- hTDP1 cells, no CPT, ATP luminescence, 48 h. AID 686978, 2013. Potency, µM (top dose mostly 46.2 µM), inactives show at the highest dose activity change, negative = growth inhibition, hits mostly inhibitors; further: potency means the concentration at half of the fitted maximal effect; nearly all actives have a fitted effect of over 55% in size
#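 DT40 Tdp1-/-;hTDP1 cells, no CPT (DMSO vehicle only), 400 cells/well; compounds pin-transferred; ≥48 hr, 37 °C; CellTiter-Glo 30 min RT dark, luminescence read.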
# Active calls of the source: *; ? = inconclusive; . = no result shown; ! = a repeat was not active; [ ] = dose if it differs, or a comment. The sample as a whole holds a higher share of hits than the screen did. Unless noted, the call rests on the fitted dose curve; in most records, active means well fitted curve in the direction sought with a large enough effect; inconclusive means small, poorly fitted or top-dose-only effect, or another doubt; inactive means no such curve, though single readings can be large; an effect the other way counts as inactive or inconclusive. Unless noted, on the % scale 0 is the no-effect control and ±100 the full control effect.
SMILES,DT40 TDP1 CPT,HT1080-NT tox,ALOX12 inh,HT1080 IDH1KD tx,IL1B secr inh,TDP1 cell noCPT
CCC(Sc1ccc2nnc(-c3ccc(F)cc3)n2n1)C(=O)O (stereo not given),0.1%,-0.7%,?,-9.6%,-0.7,?
Cn1cccc1C(=O)N1CCC2(CC1)CCN(c1ncccn1)CC2,?,.,-12.5%[57.4 µM],.,.,?
Nc1ccc2c(c1)[nH]c(=O)c1ccccc12,?,-2.3%,0.3%,?,-74.7*,?
CCc1ccc(NC2CC(=O)N(CCc3ccc(OC)c(OC)c3)C2=O)cc1 (stereo not given),?,-13.6%,6.7%,-6.8%,2.1,23.1µM*
COc1ccc(C(=O)COC(=O)c2cc(-c3cccs3)nc3ccccc23)cc1,-32.2%,.,-29.2%,.,.,?
COC(=O)CC1Oc2ccccc2N(Cc2ccccc2)C1=O (stereo not given),7.5%,6.1%,442.1%,1.0%,12.2,-15.1%
O=C(O)c1cc(=O)c2c3nc4ccccc4oc-3cc(=O)c2[nH]1,25.1µM*,.,.,.,.,11.2µM*!
CC(=O)Nc1ccc(-c2csc(NC3CC3)n2)c(F)c1,.,.,14.1µM*,.,.,.
COc1ccc(NC(=O)C(Cc2ccccc2)n2cccc2)cc1OC (stereo not given),8.2µM*,-7.6%,-1.0%,-7.8%,-11.8,20.6µM*
CSc1ccccc1NC(=O)c1ccc(F)cc1,.,.,-0.5%,.,.,.
CC1CCN(CCCCOc2ccccc2F)CC1,?,16.3%,-17.6%,13.3%,-6.5,14.6µM*
CCOc1ccc(N(CC(=O)NCCSCc2ccccc2)S(C)(=O)=O)cc1,1.84µM*,-5.1%,0.0%,-2.6%,12.4,5.8µM*
Cc1ccc(-n2ncc3c(N4CCCC4)ncnc32)c(C)c1,-3.5%,-2.4%,-1.0%,-3.4%,0.0,-7.8%
O=C(c1ccc(N2CCN(C(=O)c3ccc(F)c(F)c3)CC2)cc1)c1cccc(F)c1,23.1µM*,-19.3%,?,-10.3%,-20.8,13µM*
COc1ccc(OC)c(/C=C/c2ccccc2)c1,-25.1%,.,.,.,.,-0.7%
CCc1nc2c(OCc3c(C)noc3C)cccn2c1N(C)C(=O)C(C)C,?,16.7%,.,11.7%,5.7,?
CCn1cc(Br)c(C(=O)Nc2cc(C)ccc2F)n1,.,.,9.7%,.,.,.
CS(=O)(=O)c1ccc(C(=O)OCC(=O)NC(=O)C2CCCCC2)cc1[N+](=O)[O-],9.2µM*,?,-5.6%,?,-60.3*,?
CC(=O)NC[C@H]1CCN(Cc2ccc3c(c2)CCO3)C[C@H]1N(C)C,.,.,65.4%,.,.,.
CC(=O)C(Sc1ccc2nnc(-c3ccc(F)cc3)n2n1)C(C)=O,?,-4.1%,?,-13.4%,7.2,-28.1%
CC(C)(CO)NC(=O)C12CC3CCC(CC(C3)C1)C2,.,.,23.7%,.,.,.
Cc1ccc(Oc2nc3ccccn3c(=O)c2/C=C(\C#N)C(=O)Nc2c(C)n(C)n(-c3ccccc3)c2=O)c(C)c1,?,-13.1%,-20.3%,0.0%,0.0,13µM*
O=C(C1CCCN(Cc2cccc3ccccc23)C1)N1CCCCC1 (stereo not given),.,.,0.447µM*,.,.,.
c1ccc(-c2ccc(-c3nc(-c4ccccn4)no3)cc2)cc1,11.6µM*,10µM*,2.4%,12.6µM*,-3.9,10.3µM*
S=C(Nc1ccccc1)Nc1ccc(Br)cc1,16.4µM*,1.2%,-27.7%,1.5%,8.5,20.6µM*
SMILES,DT40 TDP1 CPT,HT1080-NT tox,ALOX12 inh,HT1080 IDH1KD tx,IL1B secr inh,TDP1 cell noCPT
O=C(OCC1OC(n2ccc(=O)[nH]c2=O)C2OC12)c1ccccc1 (stereo not given),1.9%,14.3%,0.6%,9.8%,-2.8,-1.5%
COc1cc(C(CC(=O)N2CCOCC2)c2c(OC)cc(OC)c3ccc(=O)oc23)cc(OC)c1OC (stereo not given),6.3%,-1.7%,-6.0%,-0.3%,-6.7,-1.2%
COCCOC1CCN(C(=O)c2cc(COc3ccc(-n4cncn4)cc3)on2)CC1,-15.0%,-4.9%,1.5%,0.8%,6.9,-25.0%
Cc1ccc(CN2CCC(N3CC(OCC4CC4)C34CCOCC4)CC2)s1 (stereo not given),.,.,35.0%,.,.,.
COc1ccc(C#Cc2c(C=O)n(C)c3ccccc23)cc1,?,-21.2%,?,-10.6%,28.1,?
Cc1ccc(-c2csc3ncnc(-n4cnc5ccccc54)c23)cc1,?,16.4µM*,-19.1%,20.6µM*,?,18.4µM*
Cc1cccc(N2CCN(CCCNc3ncnc4onc(-c5ccc(Cl)cc5)c34)CC2C)c1 (stereo not given),?,.,6.8%,.,.,20.6µM*
CN1C(=O)C(O)(C2COC(C)(C)CC2=O)c2cc(Br)ccc21 (stereo not given),5.8µM*,?,1.9%,?,56.7,4.61µM*
CC1CN(c2ccc(F)cc2)c2nc3c(c(=O)[nH]c(=O)n3C)n2C1 (stereo not given),.,.,-7.5%,.,.,.
COC(c1ccc(Cl)cc1)(c1ccc(Cl)cc1)C(Oc1nc(C)cc(C)n1)C(=O)O (stereo not given),?,-19.6%,-23.4%,-9.3%,36.3,14.6µM*
Cc1noc(C)c1S(=O)(=O)N(CC(=O)Nc1ccc(C(F)(F)F)cc1)c1ccc(C(C)C)cc1,16.4µM*,.,-21.0%,.,.,23.1µM*
CCOC(=O)N1CCc2c(sc3nc(SC(C)C)n(N)c(=O)c23)C1,9.2µM*,-9.1%,2.1%,-17.0%,-23.4,23.1µM*
CC(=O)c1cccc(N=c2scc(-c3ccc(S(=O)(=O)N4CCOCC4)cc3)n2CCO)c1,6.51µM*,-13.6%,-28.7%,-14.5%,17.4,2.59µM*
COc1ccccc1-c1cc2nc(NCCc3ccc(S(N)(=O)=O)cc3)ccn2n1,?,-2.7%,9.1%,-1.9%,-67.8*,20.6µM*
CCC(CC)C(=O)N(C)c1c(C)nc2c(OCc3cccc(Cl)c3)cccn12,20.6µM*,-18.3%,-5.0%,-29.3%,18.9,11.6µM*
CCN1CCN(C(=O)c2ccc(N3CC4CC(C3)c3cccc(=O)n3C4)c(NC(=O)c3cc(OC)cc(OC)c3)c2)CC1 (stereo not given),12.2%,4.0%,0.0%,11.0%,-24.2,15.8%
COc1ccc(C(NC(=O)c2cccnc2)c2cc(Cl)c3cccnc3c2O)cc1OC (stereo not given),18.4µM*,20.6µM*,-15.8%,11.6µM*,93.5,18.4µM*
CCOc1ccc(S(=O)(=O)Nc2cccnc2)cc1,-16.1%,-1.0%,-22.8%,-7.6%,0.0,-26.7%
